# Screening data (PubChem BioAssay)
# This is a sample that favours compounds with a hit; in the whole collection about 11% have one here.
# HPGD inh: qHTS Assay for Inhibitors of HPGD (15-Hydroxyprostaglandin Dehydrogenase). 15-hydroxyprostaglandin dehydrogenase [NAD(+)] (Homo sapiens), P15428. purified HPGD, NADH fluorescence kinetic, PGE2 substrate. Potency, µM, for inactives: at the highest dose activity change, negative = inhibition, usual class: inhibitors. 4.3% of 150,000 active; active means well fitted inhibition curve with a large enough effect, not every such curve was filed as active; inconclusive means small, poorly fitted or top-dose-only effect, or another doubt; inactive means no such curve, though single readings can be large or run the other way; further: potency means the concentration at half of the fitted maximal effect
#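 20 nM HPGD preincubated 15 min at room temperature with compound in 50 mM Tris-HCl pH 8, 0.01% Tween 20. Started with 1 mM NAD+ and 30 uM prostaglandin E2; NADH fluorescence (360/450 nm) read 5 times over 30-s intervals, last minus first.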
# IMPase Li cell: qHTS Assay for Identifying the Cell-Membrane Permeable IMPase Inhibitors: Potentiation with Lithium. CHO-M1 cells, IP1 TR-FRET (IP-One), carbachol + lithium. Potency, µM (top dose mostly 59.4 µM), for inactives: top-dose activity, negative = IMPase inhibition, usual class: inhibitors. 0.35% of 210,000 active. AID 1457, 2008;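 further: IP1 builds up when IMPase is blocked and the TR-FRET signal falls; potency means the concentration at half of the fitted maximal effect; plate controls were basal vehicle for no effect and high inhibitor control for full effect; nearly all actives have a fitted effect of over 50% in size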
#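 CHO cells stably expressing M1 receptor (2000/well, cultured 16–30 h) treated 30 min at 37C with compound plus low lithium. Cytosolic IP1 by TR-FRET (665/620 ratio and 620 channel) after 10 min lysis; AC50 by Hill fit.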
# PNC assembly inh: High Content Assay for Compounds that inhibit the Assembly of the Perinucleolar Compartment. PC3M PTB-GFP, PNC prevalence imaging, 16 h; active compounds read low. activity change (PNC), negative = inhibition, % at 10 µM. 3.1% of 140,000 active;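 active means readout at or below -70, meaning at least 70% loss of cells showing the perinucleolar compartment, a nuclear body marking cancer cells; inconclusive means readout between -30 and a set limit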;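 further: plate controls were DMSO wells for no effect and camptothecin positive control wells for full effect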
#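 Compounds are pinned in duplicate onto adhered PC3M cells stably expressing GFP-tagged PTB and incubated 16 h at 37 C. Cells are then fixed, nuclei stained with Hoechst, and PNC-positive cells counted.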
# ALDH1A1 block: qHTS Assay for Inhibitors of Aldehyde Dehydrogenase 1 (ALDH1A1); Aldehyde dehydrogenase 1A1 (Homo sapiens), P00352; Purified ALDH1A1, NADH fluorescence, propionaldehyde substrate; Potency, µM (series often up to 75.3 µM), for the others: at the highest dose activity, negative = inhibition, actives largely listed as inhibitors; 7.3% of 220,000 active; AID 1030, 2008; active means well fitted inhibition curve with a large enough effect, not every such curve was filed as active; inconclusive means small, poorly fitted or top-dose-only effect, or another doubt; inactive means no such curve, though single readings can be large or run the other way;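 further: potency means the concentration at half of the fitted maximal effect; plate controls were no enzyme wells and a reference inhibitor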
# IMPase cell inh: qHTS Assay for Identifying the Cell-Membrane Permeable IMPase Inhibitors. 120,000 tested, under 10 active. CHO-M1 cells, IP1 accumulation, HTRF TR-FRET ratio. Inositol monophosphatase 1 (Rattus norvegicus), P97697. AID 901, 2007. inhibition (IP1 accumulation), % at 46.1 µM; active means well fitted curve in the direction sought with a large enough effect in the signal ratio, not every such curve was filed as active; inconclusive means small, poorly fitted or top-dose-only effect, or a change in a side signal; inactive means no such curve, though single readings can be large or run the other way; the % refers to the signal ratio;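 further: cells stimulated with carbachol in lithium chloride buffer; plate controls were DMSO basal wells for no effect and reference inhibitor wells for full effect; higher means more IMPase inhibition seen as more IP1 and lower FRET ratio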
#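 Seeded CHO-M1 cells were dosed with compound at up to 46 uM, stimulated with carbachol for 30 min, then lysed in IP-One detection reagents. Higher IP1 lowers the TR-FRET signal.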
# ALOX12 inhib: qHTS Assay for Inhibitors of 12-hLO (12-human lipoxygenase); Polyunsaturated fatty acid lipoxygenase ALOX12 (Homo sapiens), P18054; purified 12-hLO, xylenol orange hydroperoxide absorbance; Potency, µM (doses to about 57.1 µM), for the others: at the top dose activity change, negative = inhibition, most hits filed as inhibitors; 0.12% of 150,000 active; further: potency means the concentration at half of the fitted maximal effect; nearly all actives have a fitted effect of over 55% in size
# Target sequence (P18054 whole entry, looked up): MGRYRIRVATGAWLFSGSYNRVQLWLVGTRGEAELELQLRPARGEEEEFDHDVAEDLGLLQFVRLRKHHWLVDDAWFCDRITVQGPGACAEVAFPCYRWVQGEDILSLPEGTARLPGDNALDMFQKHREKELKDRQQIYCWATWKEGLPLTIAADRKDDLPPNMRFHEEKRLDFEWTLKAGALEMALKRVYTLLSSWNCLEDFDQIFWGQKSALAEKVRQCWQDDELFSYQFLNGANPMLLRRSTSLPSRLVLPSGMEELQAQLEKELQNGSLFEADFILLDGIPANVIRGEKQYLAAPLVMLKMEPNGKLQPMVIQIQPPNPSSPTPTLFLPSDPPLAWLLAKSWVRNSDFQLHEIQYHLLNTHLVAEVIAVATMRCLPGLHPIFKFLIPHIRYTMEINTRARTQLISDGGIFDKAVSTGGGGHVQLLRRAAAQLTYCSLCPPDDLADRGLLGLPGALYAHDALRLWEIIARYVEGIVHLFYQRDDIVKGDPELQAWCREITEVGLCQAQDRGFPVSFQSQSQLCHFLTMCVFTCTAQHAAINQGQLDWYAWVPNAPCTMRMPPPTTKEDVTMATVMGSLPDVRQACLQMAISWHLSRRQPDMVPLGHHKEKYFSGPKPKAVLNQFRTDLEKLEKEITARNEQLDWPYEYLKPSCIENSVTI
#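 Purified human 12hLO (150 nM), preincubated 15 min with compound, then 40 uM arachidonic acid for 30 min, room temperature, Hepes pH 7.0 with 0.01% Triton X-100. Hydroperoxide detected by ferrous iron/xylenol orange; 573/405 nm absorbance ratio gives reaction progress.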
# Numbers without * were called inactive; ? = inconclusive; . = not tested or not shown; [ ] = remark or other dose. Unless noted, the call rests on the fitted dose curve; in most records, active means well fitted curve in the direction sought with a large enough effect; inconclusive means small, poorly fitted or top-dose-only effect, or another doubt; inactive means no such curve, though single readings can be large; an effect the other way counts as inactive or inconclusive. Unless noted, on the % scale 0 is the no-effect control and ±100 the full control effect.
SMILES,HPGD inh,IMPase Li cell,PNC assembly inh,ALDH1A1 block,IMPase cell inh,ALOX12 inhib
CN(C)CCNC(=O)/C=N/O,5.4%,-0.8%,-88.9*,-2.4%,4.2,0.2%
COc1ccc(-c2nc3ccccc3o2)cc1NC(=O)c1ccc(-c2cccc(Cl)c2C)o1,.,.,.,.,-6.1,.
CN(C)CCCN1C(=O)C(=O)/C(=C(/O)c2ccc(S(=O)(=O)N(C)C)cc2)C1c1ccncc1 (configuration not stated),-8.5%,.,.,25.1µM*,.,0.4%
Cc1ccc(C(=O)Nc2cc(=O)n(C)c(=O)n2C)o1,-11.3%,6.3%,93.2,3.8%,-4.0,13.0%
NNC(=O)c1ccc(-c2cccc([N+](=O)[O-])c2)o1,.,-1.4%,.,7.08µM*,.,.
Cc1noc2ncnc(Oc3ccc(Cl)cc3Cl)c12,.,4.7%,.,12.1%,.,.
CC1=C(C(=O)N2CCOCC2)C(c2cc(C)ccc2C)NC(=S)N1 (configuration not stated),.,-8.9%,.,?,.,.
Cc1c(C(=O)N2CCCC(C)C2)sc2ncnc(N3CCCCC3C)c12 (configuration not stated),.,-8.8%,.,12.6µM*,.,.
CC(C)NC[C@@H](O)c1ccc(O)c2ncccc12,-1.0%,-3.0%,.,-6.3%[13.5 µM],.,-4.3%[11.4 µM]
O=c1c2ccccc2nc(/C=C/c2ccc([N+](=O)[O-])cc2)n1CCCO,-11.7%,6.6%,?,?,.,3.5%
CO[C@H]1COC(=O)[C@H]2CCCN2C(=O)C/C=C\[C@@H](C)[C@H](OC)COC(=O)C/C=C\[C@@H]1C,.,.,.,6.4%[13.5 µM],.,.
CCOC(=O)c1c(N)sc(N)c1C(=O)OCC,8.91µM*,12.9%,?,1.78µM*,.,-22.0%
CN1C(=O)/C(=C/c2ccccc2Cl)Sc2ccc(C(=O)NCc3cccnc3)cc21,.,6.1%,.,?,.,.
COc1cccc(-c2ccc(SCC(=O)NCCc3ccccc3)nn2)c1,.,10.9%,.,?,.,.
CC(C)(C)c1cc(C(=O)/C=C/c2ccc(C(=O)O)cc2)cc(C(C)(C)C)c1,-18.8%,1.2%,.,5.6%,.,-3.3%
CSc1ccc(C(=S)N2CCN(C(c3ccccc3)c3ccccc3)CC2)cc1,14.1µM*,9.2%[38.3 µM],?,2.38µM*,4.6,-2.7%
Cc1ccc(Cn2nnc3c(=O)[nH]c(C4CCN(S(=O)(=O)c5ccc(C)cc5)CC4)nc32)cc1,-23.1%,-2.1%[38.3 µM],1.7,9.5%,-0.2,-21.5%
CCOC(=O)C1CCN(c2c(NCc3ccc(C(=O)NC(C)CC)cc3)c(=O)c2=O)CC1 (configuration not stated),5.01µM*,-3.4%[38.3 µM],5.0,?,-6.9,-2.7%
CCOC(=O)C1=C(CC)Nc2ccccc2N=C1NC(=O)Nc1ccc(Cl)c(Cl)c1,-7.3%,39.6%[38.3 µM],45.7,2.5%,15.3,-19.9%
COc1cc2c(cc1OC)C(c1ccccc1)N(C(=O)CCl)CC2 (configuration not stated),-10.6%,11.7%[38.3 µM],62.4,?,-3.7,0.8%
CCCc1cc(C(N)=O)c(NC(=O)c2ccoc2C)s1,?,17.8%[38.3 µM],-5.3,17.8µM*,8.1,-5.8%
CSc1ncccc1C(=O)Nc1ccc(S(=O)(=O)NC2=NCCCCC2)cc1,.,6.0%,.,8.91µM*,.,.
COc1ccccc1-c1cc(C(=O)Nc2cc(C)nn2-c2ccccc2)no1,-18.4%,17.8%[38.3 µM],-129.2*,-11.1%,13.4,2.4%
CN(Cc1ccccc1)C(=O)CSc1nc2ccccc2c(=O)n1Cc1ccco1,-26.4%,1.1%[38.3 µM],?,7.94µM*,-3.2,-10.6%
Cc1ccc(CNC(=O)CN2CCN(Cc3ccc(F)cc3)C2=O)cc1,.,.,.,.,-2.3,.
COc1ccc(/C=C/C(=O)CC(=O)/C=C/c2cccc(O)c2OC)cc1O,.,13.7%,.,?,.,.
